The values that follow come from PubChem BioAssay (NCI).

Molecules are shown by their SMILES. The panel holds about 83,000 compounds, 20% with a hit somewhere; the sample as a whole holds those more often.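 Results are percent growth after 48 hours of single-concentration exposure. 100 means growth as in untreated cells, lower positive values show inhibition; negative values down to -100 show cell death.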 Unmarked numbers belong to inactive results. Active and inactive are the calls of the source. The calls were made as follows: active = growth percent below 10; inactive = the rest.

Holding throughout (assay): NCI-60 one-dose screen, 48 h (100 = growth as untreated, 0 = no growth, -100 = all killed)
Common to all, as to details: 10 µM unless noted

Assay [1] relates to DU-145 prostate.
For assay [2], the system named is MALME-3M melanoma.
Assay [3] relates to MDA-MB-231 breast.
Assay [4] has as its system RXF 393 renal.
Assay [5] relates to SF-268 CNS.
Assay [6] concerns SF-295 CNS.
For assay [7], the system named is SF-539 CNS.
Assay [8] has as its system UACC-257 melanoma.
Assay [9] relates to M14 melanoma.

On to `C[C@H](c1nc2ccc(N)cc2[nH]1)[C@H]1CC[C@H]2[C@@H]3CCC4=CC(=O)CC[C@]4(C)[C@H]3CC[C@]12C`, for which the growth in assay [1] is 88.8%; in assay [2] it was 101%; in assay [3] it was 91.5%; in assay [4], 44.6%; in [5], 82.2%; in assay [6], 57.1%. The growth in assay [7] was 53.8%; in assay [8], 96.4%; in [9], 89.5%.

As to `Cc1ncc(C(=O)Nc2ccc(CN3CCN(C)CC3)c(C(F)(F)F)c2)cc1C#Cc1cnc(N)cc1C#N`, the growth in assay [1] was -96.1% (active); in assay [2], -94.3% (active); in assay [3] it was -81.4% (active); in assay [4], -93.3% (active); in assay [5], 22.9%; in assay [6], 70%. Besides, the growth in assay [7] is -98.4% (active); in assay [8] it was -89.3% (active); in assay [9], -75.1% (active).

Regarding `C[C@H]1[C@H](C)CC[C@]2(C(=O)Nc3ccc4ncccc4c3)CC[C@]3(C)C(=CC[C@@H]4[C@@]5(C)CCCNC(C)(C)[C@@H]5CC[C@]43C)[C@H]12`, the growth in [1] was -74.1% (active); in assay [2] it was -78.5% (active); in assay [3] it was -71.9% (active); in [4], -84.8% (active); in [5], -40.4% (active); in [6] it was -50.8% (active). The growth in [7] is -72.9% (active); in assay [8], -86.9% (active); in [9], -92% (active).

`COc1cc(/C=C\c2cc(/C=C\c3ccc(O)c(OC)c3)n(C(=O)COc3ccccc3)n2)ccc1O`: the growth in [1] is 9.09% (active); in assay [2] it was 7.21% (active); in assay [3], 11.3%; in [4], -44.5% (active); in assay [5], 12%; in assay [6], 15.5%. Besides, the figures for the growth in [7], in assay [8] and in [9] were -10.3% (active), 30.5% and 6.75% (active), respectively.

Regarding `Cc1ccc(NS(=O)(=O)c2ccc(-c3cnc(C4CC4)o3)cc2)cc1C(F)(F)F`, the growth is 87.1% in assay [1]; 65.8% in assay [2]; 78.8% in [3]; 69.4% in assay [4]; 77.5% in [5]; 43.6% in assay [6]. The results for the growth in assay [7], in [8] and in assay [9] were 65.5%, 73.7% and 48.6%, respectively.

In the case of `COc1ccc(/C=C/c2nc(Nc3ccc(S(=O)(=O)NC(C)=O)cc3)c3ccccc3n2)cc1`, the growth is 69.5% in [1]; 99.1% in assay [2]; 72.4% in assay [3]; 103% in assay [4]; 85.3% in [5]; 81.2% in [6]. Further, the growth was 97.3% in assay [7], 89.4% in assay [8] and 45.5% in assay [9].

On to `CC(C)(C)[Si](C)(C)OC1[C@@H](O[Si](C)(C)C(C)(C)C)[C@@H](CNC(=O)NC(=O)CCl)O[C@H]1n1cnc2c(NC(=O)Nc3ccccc3)ncnc21` (some centres not stated), for which the growth is -2.39% (active) in assay [1]; -70.2% (active) in assay [2]; -72.7% (active) in assay [3]; -93.1% (active) in [4]; -77.4% (active) in assay [5]; -71.2% (active) in [6]. The growth in assay [7] is -86.2% (active); in [8] it was 14.1%; in assay [9] it was -56% (active).

With `CN(CCN(C)c1ccc(C(=N)N)cc1)c1ccc(C(=N)N)cc1`, the growth in [1] was 98.9%; in assay [2], 57.9%; in [3] it was 91.3%; in assay [4], 118%; in [5], 109%; in assay [6], 94.1%. Also, the growth in assay [7] was 93.2%; in [8] it was 92.6%; in [9] it was 103%.

As to `O=C1/C=C/[C@@H](O)[C@@H]2C[C@@H](O)C[C@H]2/C=C/CCC[C@H](CCc2ccc3ncccc3c2)O1`, the growth in [1] is 13.5%; in assay [2], -17.8% (active); in [3], -43% (active); in assay [4], -32.6% (active); in assay [5], 15.2%; in [6], 1.79% (active). Besides, the growth in assay [7] is 19.2%; in [8], 19.3%; in assay [9], 6.52% (active).

Turning to `COc1cc(C2=NN(C(C)=O)C(c3cc(OC)c(OC)c(OC)c3)C2)ccc1O` (configuration not stated), the growth in assay [1] is -1.86% (active); in [2] it was 49.4%; in [3] it was 4.4% (active); in assay [4] it was -20.9% (active); in [5], 36.2%; in assay [6], -55.6% (active). Besides, the values for the growth in [7], in [8] and in [9] were -30.7% (active), 60% and -28.3% (active), respectively.

Turning to `C=C1C(=O)O[C@H]2[C@H]1CC/C(CNS(=O)(=O)c1cccc3ccccc13)=C\CC[C@@]1(C)O[C@@H]21`, the growth in [1] is 25.5%; in [2], -18.4% (active); in assay [3] it was 43.6%; in assay [4], -14.9% (active); in assay [5] it was 58%; in assay [6], 82.2%. The growth was 49.2% in assay [7], 70.4% in [8] and 31.7% in assay [9].

Consider `O=C(/C(=C\c1ccc([N+](=O)[O-])cc1)S(=O)Cc1ccc(Cl)cc1)c1ccc(Cl)cc1` (configuration not stated), for which the growth in [1] was 77.7%; in [2], 92.7%; in assay [3], 76.2%; in assay [4] it was 52.4%; in assay [5], 64%; in assay [6], 90.5%. The growth in [7] was 99.1%; in [8], 100%; in assay [9], 63.3%.

Turning to `NS(=O)(=O)c1ccc(CCn2c(SCC(=O)c3ccc(Cl)cc3)nc3ccccc3c2=O)cc1`, the growth in assay [1] was 102%; in assay [2], 96.4%; in assay [3] it was 95.5%; in assay [4], 111%; in assay [5], 100%; in assay [6], 103%. Further, the growth in assay [7] is 94.2%; in [8], 111%; in assay [9] it was 104%.

Take `CC(C)=CCC[C@](C)(O)[C@H]1CC[C@]2(C)[C@@H]1CC[C@@H]1[C@@]3(C)C/C(=C/c4ccccc4)C(=O)C(C)(C)[C@@H]3CC[C@]12C`: the growth is 85.3% in [1]; 78.6% in assay [2]; 85.5% in [3]; 95.3% in assay [4]; 94.7% in assay [5]; 109% in [6]. Besides, the growth was 90.4% in [7], 104% in assay [8] and 96.5% in [9].

Regarding `C/C=C(\C)C(=O)NC1=CC[C@@]2(C)C(=CCC3C2CC[C@@]2(C)C3CC[C@@H]2C(C)N(C)C)C1=O` (some centres not stated), the growth in assay [1] was 64.6%; in assay [2], -42.9% (active); in assay [3], 34.8%; in assay [4] it was 10.7%; in [5] it was 10.4%; in [6], 31.7%. Besides, the growth was -49% (active) in [7], 2.46% (active) in assay [8] and -32.1% (active) in [9].

Take `CCCCCCCC(=O)OCC/C=C/C1OC1C1OC(=O)/C=C\C=C\C(=O)N(C(C)=O)C(=O)/C=C(/C)CCC2OC2C1OC(=O)NC(C)=O` (configuration not stated): the growth in assay [1] is 84.3%; in [2], 123%; in [3] it was 73.9%; in [4], 78.7%; in assay [5], 93.4%; in assay [6], 90.9%. In addition, the growth is 25.9% in assay [7], 84.2% in [8] and 81.7% in assay [9].

Consider `Cn1cc(-c2nc(-c3c[nH]c4c(Cl)nccc34)cs2)c2cc(Br)ccc21`, for which the growth in [1] is 80.3%; in [2], 118%; in assay [3] it was 96.9%; in [4], 95.9%; in [5], 105%; in [6], 91.4%. Moreover, the growth in assay [7] was 82.5%; in assay [8], 54.1%; in assay [9] it was 73.5%.

With `Cc1nc2sccn2c1-c1cn2ccsc2n1`, the growth in assay [1] was 76.3%; in assay [2], 77.7%; in assay [3], 81.3%; in assay [4] it was 77.5%; in assay [5], 102%; in assay [6], 89.9%. The growth in assay [7] is 90.5%; in assay [8], 91%; in [9], 93.7%.
